# Laboratory results from the OligoGym collection.
# Biological target: ZNF653
# Assay: pooled miR-30 sensor sort-seq; sequence = guide strand
# Settings: shRNA
# Also: reference of the scale not given here.
row,Sequence,sensor-assay potency score (higher = more potent)
1,TTGGATAAATAGAACTTCTTGC,-0.368
2,TGAAGTTGTACTGCACCTCCGC,-0.192
3,TTGGCGTCGCTCCAGCCGCTGC,-1.56
4,ATAAATAGAACTTCTTGCCACA,-0.586
5,TGACATGTCGCTGCCGTCCAGC,-1.21
6,ATGATGGCTGACATGTCGCTGC,-0.928
7,TAGCAAGCACAGGTCCTCCTTC,-0.219
8,TTGACGTGGTTCTGGAAGCTGC,-0.877
9,TTCTTCCTCTTGAAGGACTTGC,-0.65

# Biological target: ZNF654
# Assay: as above
# Settings: shRNA
row,Sequence,sensor-assay potency score (higher = more potent)
1,TTACACATGCAAAACTGCCTTT,0.225
2,TTCTTGTGGTACAACACTGGGC,-0.302
3,TTCTGAACTAAACTGTCTGTTT,0.135
4,TTTGCTAGTAGAAACTGGCAGA,-0.0895
5,TAGGATTTGAGTCTGTCTGAAC,-1.01
6,TATCTTGATCAGAACAGGCATC,-0.711
7,TGAGTCTGTCTGAACATCCCAA,-0.147
8,TTGATTTGCTAGTAGAAACTGG,0.3
9,TAAAGTTTCCTTCTTGATCTGT,0.508
10,TAAATATCCGGACACAACCAAG,-1.3
11,TTGAGCTGCAGCAATTTGCTGC,0.117
12,TTGTCGCACATTTAAATCGGTT,-1.07

# Biological target: ZNF674
# Assay: as above
# Settings: shRNA
row,Sequence,sensor-assay potency score (higher = more potent)
1,TTCTACATATTTTACATTCTTG,-0.737
2,TTGATGAGAGTTGACTTCCTAC,-0.0843
3,TTTACTACACTCATAAATGTTC,-0.591
4,TTGGACATTTGTCACATACAAA,-1.79
5,TATCTGCTCGTCAACTTCCCAG,-1.05
6,TTTACAGAAACAAAGTCTGTGT,-0.0841
7,TTCTTGACCACTTTCATCCTTC,0.42
8,TTGACCACTTTCATCCTTCAGT,0.00879
9,TACAGAAACAAAGTCTGTGTTG,-0.525
10,TTTTACATTCTTGACCACTTTC,-0.602
11,TTTTACAGAAACAAAGTCTGTG,0.624
12,TACATTCTTGACCACTTTCATC,-1.6

# Biological target: ZNF708
# Assay: as above
# Settings: shRNA
row,Sequence,sensor-assay potency score (higher = more potent)
1,TTTGTCACACTGAACTATTTTG,-1.74
2,TTTCTTGTGATTAGTAAGGTTT,-0.453
3,ATGTCTTATCTTATGTCTCTTT,-1.05
4,TTTTCTAGTAAGAATTATCTTA,-0.389
5,TTGAAAATACACTAAAAGCTTT,-0.61
6,TTATCTTATGATTCGTAAGGTT,-0.564
7,TACTGTGATGTCTTCCAGCTTT,-0.106
